Data published in PubChem BioAssay (NCATS).
Inconclusive results are not listed. A number with no mark means an inactive call. The call rests on the fitted dose curve; in most records, active means well fitted inhibition curve with a large enough effect; inconclusive means small, poorly fitted or top-dose-only effect; inactive means no such curve, though single readings can be large or run the other way.

These molecules were tested against Rap guanine nucleotide exchange factor 3 (Homo sapiens) (UniProt O95398) (assay: Counterscreen qHTS for antagonist of cAMP-regulated guanine nucleotide exchange factor 3 (EPAC1) (AID 1645888;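 further: fluorescence loss as bound BODIPY-GDP is released from Rap1B; % of control where 0% means no effect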)). Details: Rap1B-BODIPY-GDP nucleotide exchange, fluorescence; series mostly up to 154 µM; activity change, negative = inhibition: at the top concentration.
In short: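 Rap1B–BODIPY-GDP (250 nM) with 50 uM GDP; compounds pin-transferred to 9.74 nM–152 uM final (activator) or from 7.32 nM upwards (inhibitor). Fluorescence Ex/Em 480/540 nm read at 5 and 30 min, then after adding cAMP or buffer, at room temperature.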

Rap guanine nucleotide exchange factor 3 (Homo sapiens), sequence (O95398 whole entry, looked up): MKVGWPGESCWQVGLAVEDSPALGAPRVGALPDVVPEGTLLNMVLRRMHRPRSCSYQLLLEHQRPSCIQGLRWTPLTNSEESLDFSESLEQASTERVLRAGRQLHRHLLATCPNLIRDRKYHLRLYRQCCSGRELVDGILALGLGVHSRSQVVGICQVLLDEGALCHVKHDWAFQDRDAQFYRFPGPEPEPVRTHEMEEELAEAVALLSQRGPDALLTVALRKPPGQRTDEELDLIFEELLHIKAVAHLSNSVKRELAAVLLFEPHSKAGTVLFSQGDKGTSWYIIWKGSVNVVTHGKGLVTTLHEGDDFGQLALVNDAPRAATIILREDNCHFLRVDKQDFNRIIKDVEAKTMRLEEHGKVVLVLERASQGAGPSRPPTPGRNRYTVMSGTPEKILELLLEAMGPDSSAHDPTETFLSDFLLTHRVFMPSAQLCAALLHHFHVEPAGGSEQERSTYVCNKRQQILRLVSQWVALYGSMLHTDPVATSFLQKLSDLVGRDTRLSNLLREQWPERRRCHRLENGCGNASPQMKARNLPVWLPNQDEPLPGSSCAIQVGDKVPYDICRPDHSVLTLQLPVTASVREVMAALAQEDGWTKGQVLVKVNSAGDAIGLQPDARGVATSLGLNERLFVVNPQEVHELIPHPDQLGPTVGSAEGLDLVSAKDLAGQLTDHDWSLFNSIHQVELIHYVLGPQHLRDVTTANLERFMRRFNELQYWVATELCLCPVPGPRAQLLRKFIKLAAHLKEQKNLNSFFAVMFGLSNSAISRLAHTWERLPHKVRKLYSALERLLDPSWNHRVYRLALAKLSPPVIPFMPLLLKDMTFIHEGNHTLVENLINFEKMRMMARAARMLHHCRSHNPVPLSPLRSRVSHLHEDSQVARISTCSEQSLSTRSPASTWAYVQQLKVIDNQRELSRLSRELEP

Row | SMILES | activity change, negative = inhibition
1 | Cc1cccc(-n2ccnc2SCC(=O)Nc2ccc(F)cc2F)c1C | 12.5%
2 | CN(CC(=O)Nc1cccc(F)c1)C(=O)c1cccc(S(=O)(=O)N2CC3(C)CC2CC(C)(C)C3)c1 (stereo not given) | -23.1% [at 30.8 µM]
3 | Cc1cc(C)nc(NS(=O)(=O)c2ccc(NC(=O)CN3C(=O)S/C(=C\c4ccccc4)C3=O)cc2)n1 | -9.17%
4 | O=C(N/N=C/c1c(O)ccc2ccccc12)c1[nH]ncc1Br | 12.8%
5 | COc1ccc(NC(=O)Cn2ncc(Cl)c(Cl)c2=O)cc1S(=O)(=O)N1CCOCC1 | 1.4% [at 30.8 µM]
6 | O=C(NC1(O)C(=O)c2ccccc2C1=O)c1ccc(C(F)(F)F)cc1 | 5.04%
7 | O=C(NC1CCCCC1)C(c1ccc(-c2ccccc2)cc1)n1c(=O)c(-c2ccco2)nc2ccccc21 (stereo not given) | -29.6%
8 | Cc1cccc(S(=O)(=O)Nc2ccc(S(=O)(=O)Nc3nccs3)cc2)c1 | -10.9%
9 | O=C(N/N=C/c1ccc(Sc2ccccn2)o1)c1cc2ccccc2cc1O | -17.8%
10 | O=C1/C(=C/c2cccs2)COc2ccccc21 | -3.32% [at 30.8 µM]
11 | COc1ccccc1NC(=O)c1ccccc1NS(=O)(=O)c1cccs1 | 9.31%
12 | CCOC(=O)C1=CCN(S(=O)(=O)c2ccccc2Cl)C1c1ccc(Cl)c(Cl)c1 (stereo not given) | -3.01% [at 30.8 µM]
13 | O=C(CC(c1ccccc1)c1cc(Cl)ccc1O)N1CCCC1 (stereo not given) | -3.54%
14 | CC1OC(CC(=O)O)CC2=C1C(=O)c1c(O)cccc1C2=O (stereo not given) | 6.8%
15 | Nc1c2c(=O)[nH]c(O)cc2nn1-c1ccccc1 | 11.2%
16 | Cc1ccc(C(=O)c2cn(Cc3cccc(C)c3)c3nc(C)ccc3c2=O)cc1 | -1.51%
17 | O=S(=O)(Nc1ccc(Cl)cc1NS(=O)(=O)c1ccccc1)c1ccccc1 | -27.8% [at 30.8 µM]
18 | O=C(Nc1sc2c(c1C(=O)O)CCCC2)c1ccc(Cl)cc1 | -8.59% [at 30.8 µM]
19 | Cc1ccc(-c2cc(C(=O)Nc3ccc(S(=O)(=O)Nc4onc(C)c4C)cc3)c3ccccc3n2)cc1 | 1.26% [at 30.8 µM]
20 | COc1ccc(NC(=O)CN(C)C(=O)c2cc(-c3ccco3)nc3ccccc23)cc1 | -5.22%

Row | SMILES | activity change, negative = inhibition
21 | CCOC(=O)c1ccc2ncc(C(=O)OCC)c(Nc3ccc(C)c(Br)c3)c2c1 | -28.8%
22 | CCCN(CC(=O)Nc1ccccc1OC)C(=O)c1cccc(S(=O)(=O)Nc2ccc(OC)cc2)c1 | -0.686%
23 | Cc1ccccc1C(=O)Nc1sc2c(c1C(=O)N1CCCCC1)CCC(C)C2 (stereo not given) | 13.2%
24 | Cc1ccc(-c2nc3ccc(Br)cn3c2Cc2ccccc2)cc1 | -9.65%
25 | COc1ccc(C(CC(=O)c2ccc(C)cc2)C(C#N)C#N)cc1OC (stereo not given) | -5.84%
26 | CCOc1ccccc1NC(=O)C1CCN(c2nc(-c3ccc(OC)cc3)no2)CC1 | -14.4% [at 30.8 µM]
27 | CCOc1ccccc1Oc1ncnc2c1oc1ccccc12 | 18.5%
28 | C=CCOC(=O)C1=C(C)NC(C)=C(C(=O)OCC=C)C1c1ccco1 | -5.56% [at 30.8 µM]
29 | O=C(CSc1ccc(-c2ccco2)nn1)c1cccc([N+](=O)[O-])c1 | 16.2%
30 | Cc1cc(SCC(=O)N/N=C/c2ccc(O)c(O)c2)nc2ccccc12 | -2.02% [at 30.8 µM]
31 | CC(C)Nc1nc(NC(C)C)nc(OCCOC(=O)c2ccccc2)n1 | 3.23%
32 | c1cc(-c2cc3nc(NC4CCCCC4)ccn3n2)ccc1OCCN1CCOCC1 | -10.7%
33 | C=CS(=O)(=O)N(Cc1ccccc1Br)[C@H](CO)CC(C)C | -13.6% [at 30.8 µM]
34 | Oc1c(C2=NCCNC(C(F)(F)F)=C2)ccc2ccccc12 | -9.45%
35 | O=C(/C=C/c1ccc(-c2ccccc2[N+](=O)[O-])o1)c1ccco1 | 9.73% [at 30.8 µM]
36 | O=C1N(Cc2ccccc2)c2ccccc2C1(O)c1c[nH]c2ccccc12 (stereo not given) | -12.5%
37 | Cn1cccc1C(=O)NC(=O)COC(=O)c1ccc(S(C)(=O)=O)c([N+](=O)[O-])c1 | -20.5% [at 30.8 µM]
38 | CCC1=NN2C(=N)/C(=C/c3ccc(OS(=O)(=O)c4ccccc4)cc3)C(=O)N=C2S1 | 6.83%
39 | CCCN1CCN(c2ncnc3sc(C(=O)Nc4ccc(OC(F)(F)F)cc4)c(C)c23)CC1 | -4.96%
40 | Cc1cccc(Cn2c(COc3ccccc3)nc3ccccc32)c1 | 7.46%
